{"source": "ChEMBL document CHEMBL3988442", "about": "“University of Dundee, Small-Polar-MMV Screening Library” (2021)", "note": "The whole screen tested about 53,000 compounds, of which about 900 (1.7%) showed an effect of 50% or more. For the sample, strong results were picked, then their nearest neighbours and some compounds at random.", "data": [{"tested_on": "Mycobacterium tuberculosis", "assay": "Cornell - Phenotypic assay to identify agents that inhibit growth of Mycobacterium tuberculosis", "type": "functional", "set-up": "scale not given: direction of the effect not stated beside the values", "conditions": "10 mM as filed; unlikely as a test dose", "units": {"Percent Effect": "%"}, "values": [{"compound": "O=C(O)C(F)(F)F.c1ccc(CN2CCC3(CC2)CC(Nc2nccs2)CO3)nc1", "note": "(stereo not given)", "Percent Effect": 10.27}, {"compound": "CC(=O)N1CCC(C(=O)N2CCC2c2nc(-c3ccc(C)s3)no2)CC1", "note": "(stereo not given)", "Percent Effect": -6.67}, {"compound": "CC(C)n1nccc1C(=O)N1CCC(c2nnsc2S(C)(=O)=O)CC1", "Percent Effect": 12.35}, {"compound": "c1ccc(C2CCCN(c3cncc(-n4cccn4)n3)CC2)cc1", "note": "(stereo not given)", "Percent Effect": 42.47}, {"compound": "Cc1noc(C)c1C(=O)N[C@@H]1CC[C@@H](Oc2ccccc2)[C@@H]1O", "Percent Effect": 21.33}, {"compound": "CCOCC(=O)NCCc1nc(C)cc(C(F)(F)F)n1", "Percent Effect": 8.236}, {"compound": "CCn1cc(C(=O)NCc2csc(C3CC3)n2)c(C)n1", "Percent Effect": 26.12}, {"compound": "CC(NC(=O)NCCCn1cccn1)c1ccccn1", "note": "(stereo not given)", "Percent Effect": -6.373}, {"compound": "COc1cccc2cc(CNCc3ccc(N4CCCC4)nc3)oc12", "Percent Effect": -14.56}, {"compound": "Cn1nnc(NCc2ccc(-c3ccc(Cl)cc3)o2)n1", "Percent Effect": 60.16}, {"compound": "Cc1csc(CN2CCC[C@]3(C[C@H](OCC4CC4)CO3)C2)n1", "Percent Effect": 14.79}, {"compound": "COc1cccc(C(=O)Oc2cc(=O)n3cccc(C)c3n2)c1", "Percent Effect": 35.2}, {"compound": "CN(C)CCN1C(=O)CCC12CCCN(C(=O)c1ccncc1F)C2.O=C(O)C(F)(F)F", "note": "(stereo not given)", "Percent Effect": -23.79}, {"compound": "O=C(O)[C@H]1CN(Cc2ccccc2)C[C@@H]1C(=O)c1ccccc1", "Percent Effect": 51.09}, {"compound": "CC(C)n1ccc(-c2cc(C(=O)N3CCCC3)c3ccccn23)n1", "Percent Effect": 40.75}, {"compound": "Cc1cn2c(n1)CCC(NC(=O)CCCn1cncn1)C2", "note": "(stereo not given)", "Percent Effect": -12.33}, {"compound": "Cc1ccc(OCCC(=O)N2CCN(c3cnccn3)CC2)cc1C", "Percent Effect": 39.73}, {"compound": "Cc1[nH]nc2ncc(C(=O)N3CCCC3c3noc(C(C)C)n3)cc12", "note": "(stereo not given)", "Percent Effect": 24.5}, {"compound": "COCCC(=O)N1CCC(c2cncc(Oc3cccnc3)n2)CC1", "Percent Effect": -4.018}, {"compound": "CC(=O)Nc1cccc2c1ccn2CC(=O)Nc1n[nH]c(CC(C)C)n1", "Percent Effect": -27.06}, {"compound": "O=C(c1cn(-c2ccccc2C(F)(F)F)nn1)N1CCSCC1", "Percent Effect": 17.85}, {"compound": "COc1c(C)cc(C(C(=O)O)N(C)Cc2ccn[nH]2)cc1C", "note": "(stereo not given)", "Percent Effect": 14.99}, {"compound": "Cc1ccc(CSc2nc(N)cc(NCCC(N)=O)n2)cc1", "Percent Effect": 44.65}, {"compound": "COc1ccc2nnc(C(=O)NC3CCCC3)nc2c1", "Percent Effect": 60.2}, {"compound": "O=C(NC1CCCc2c1[nH]c1ccc(F)cc21)c1n[nH]c2c1CCC2", "note": "(stereo not given)", "Percent Effect": 5.755}, {"compound": "CN(C)[C@@H]1CN(Cc2ccc(O)cc2)C[C@H]1c1cn(C)c2ccccc12.Cl", "Percent Effect": -25.68}, {"compound": "CCCc1nc(CN(CCO)Cc2cc(Br)ccc2F)no1", "Percent Effect": 55.91}, {"compound": "Cc1oc(C)c(C(=O)NS(=O)(=O)c2ccc3c(c2)OCCO3)c1Br", "Percent Effect": 6.395}, {"compound": "Cc1ncsc1C(=O)N1CCCC(n2cncn2)C1", "note": "(stereo not given)", "Percent Effect": -11.33}, {"compound": "O=C(CCN1CCCC1)N1CC[C@@H](c2ccc3ccccc3c2)[C@H](O)C1", "Percent Effect": 59.79}]}]}
